The text below walks through data of PubChem BioAssay (EPA / NIEHS).

Where a structure was tested more than once in an assay, its records may differ in their call. Calls of active or inactive are those of the source. The calls were made as follows: active = hit-call score of the fitted dose curve at least 0.9, where 1 is the maximum; inactive = score below 0.9.

Common to all, as to conditions: mRNA level, 48 h; actives raise or lower the signal
Read-out in experiment [1]: Heat shock 70 kDa protein 1 (HSPA1A), gene 3303
The experiment is described as follows: LTEA_HepaRG_HSPA1A: Life Technologies and Expression Analysis (LTEA) Assay for Heat shock 70 kDa protein 1 (HSPA1A) using HepaRG (AID 2283502). Summed up: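 HSPA1A expression measured by qRT-PCR with ACTB/GAPDH/POLR2A normalization; curves fitted in both directions relative to DMSO vehicle. Exposure: 48 h in HepaRG cells, duplicate 8-point half-log series from 100 uM, 0.5% DMSO, serum-free induction medium.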

Read-out in experiment [2]: Hypoxia-inducible factor 1-alpha (Homo sapiens) (UniProt Q16665)
As to the kind of experiment: LTEA_HepaRG_HIF1A: Life Technologies and Expression Analysis (LTEA) Assay for Hypoxia-inducible factor 1 (HIF1A) Trancription factor using HepaRG (AID 2283503). Summed up: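 HIF1A transcript level read by qRT-PCR (ACTB, GAPDH, POLR2A normalization) after 48 h chemical exposure of HepaRG cultures. Eight half-log concentrations, top 100 uM, 0.5% DMSO vehicle, duplicates; bidirectional curve fit against DMSO baseline.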

Read-out in experiment [3]: 3-Hydroxy-3-Methylglutaryl-CoA Synthase 2 (HMGCS2), HMGCS2 (gene 3158)
As to the kind of experiment: LTEA_HepaRG_HMGCS2: Life Technologies and Expression Analysis (LTEA) Assay for 3-Hydroxy-3-Methylglutaryl-CoA Synthase 2 (HMGCS2) using HepaRG (AID 2283504). Summed up:
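Expression of HMGCS2 in human HepaRG liver cells is measured by qRT-PCR 48 h after dosing (highest 100 uM, half-log series, 0.5% DMSO). Values come from bidirectional concentration-response fitting with DMSO as baseline.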

Read-out in experiment [4]: HGF (gene 3082)
The experiment is described as follows: LTEA_HepaRG_HGF: Life Technologies and Expression Analysis (LTEA) Assay for Hepatocyte Growth Facto (HGF) using HepaRG (AID 2283505). Summed up:
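Gain or loss of HGF mRNA in human HepaRG liver cells after 48 h chemical exposure; eight concentrations up to 100 uM with 0.5% DMSO vehicle, quantified by TaqMan qRT-PCR.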

Read-out in experiment [5]: Insulin Like Growth Factor 1 (IGF1), IGF1 (gene 3479)
The experiment is described as follows: LTEA_HepaRG_IGF1: Life Technologies and Expression Analysis (LTEA) Assay for Insulin Like Growth Factor 1 (IGF1) using HepaRG (AID 2283506). Summed up: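 Expression measured by TaqMan qRT-PCR on a Fluidigm array, with three housekeeping genes for normalisation, after 48 h treatment of HepaRG cells. Top concentration 100 uM with half-log steps, 0.5% DMSO vehicle, bidirectional fit.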

Read-out in experiment [6]: Insulin-like growth factor-binding protein 1 (IGFBP1), IGFBP1 (gene 3484)
The experiment is described as follows: LTEA_HepaRG_IGFBP1: Life Technologies and Expression Analysis (LTEA) Assay for Insulin-like growth factor-binding protein 1 (IGFBP1) using HepaRG (AID 2283508). Summed up:
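mRNA induction or loss was quantified by qRT-PCR after 48 h chemical exposure of human HepaRG cells, with 0.5% DMSO as vehicle and baseline. Concentration-response over eight points up to 100 uM.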

Read-out in experiment [7]: Interleukin 6 (IL6), IL6 (gene 3569)
The experiment is described as follows: LTEA_HepaRG_IL6: Life Technologies and Expression Analysis (LTEA) Assay for Interleukin 6 (IL6) using HepaRG (AID 2283509). Summed up: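 Changes in IL6 mRNA, up or down relative to 0.5% DMSO controls, were derived from concentration-response curves in human HepaRG cells treated for 48 h at up to 100 uM, with ACTB, GAPDH and POLR2A as normalizers.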

Read-out in experiment [8]: Interleukin 6 Receptor (IL6R), IL6R (gene 3570)
As to the kind of experiment: LTEA_HepaRG_IL6R: Life Technologies and Expression Analysis (LTEA) Assay for Interleukin 6 Receptor (IL6R) using HepaRG (AID 2283510).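 As to AC50: differentiated human HepaRG liver cells in serum-free induction medium; TaqMan qRT-PCR signal normalized to ACTB GAPDH and POLR2A housekeeping genes.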 Summed up: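 IL6R transcript level by qRT-PCR after 48 h chemical exposure (8-point, half-log, max 100 uM, 0.5% DMSO vehicle) of HepaRG cells in serum-free induction medium. Normalized to three housekeeping genes; curves fitted in both directions relative to DMSO.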

Read-out in experiment [9]: Potassium channel subfamily K member 1 (KCNK1), KCNK1 (gene 3775)
As to the kind of experiment: LTEA_HepaRG_KCNK1: Life Technologies and Expression Analysis (LTEA) Assay for Potassium channel subfamily K member 1 (KCNK1) using HepaRG (AID 2283511). Summed up: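 Human HepaRG cultures receive test chemicals for 48 h in 0.5% DMSO, top concentration 100 uM with half-log dilutions. Induction or suppression of KCNK1 mRNA relative to DMSO is derived by bidirectional fitting of qRT-PCR data.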

Read-out in experiment [10]: Keratin 19 (KRT19), KRT19 (gene 3880)
The experiment is described as follows: LTEA_HepaRG_KRT19: Life Technologies and Expression Analysis (LTEA) Assay for Keratin 19 (KRT19) using HepaRG (AID 2283512). Summed up: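 Gene-expression endpoint in the human liver line HepaRG after 48 h exposure to up to 100 uM test chemical with 0.5% DMSO vehicle; KRT19 mRNA by qRT-PCR, analyzed bidirectionally versus DMSO.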

Read-out in experiment [11]: JUN Transcription Factor, JUN (gene 3725)
As to the kind of experiment: LTEA_HepaRG_JUN: Life Technologies and Expression Analysis (LTEA) Assay for JUN Transcription Factor using HepaRG (AID 2283513). Summed up:
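mRNA measured by TaqMan qRT-PCR after 48 h chemical exposure of HepaRG cultures; normalization to three housekeeping genes. Duplicate eight-point half-log curves from 100 uM in 0.5% DMSO; gain or loss fitted against DMSO baseline.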

Read-out in experiment [12]: Lipase C (LIPC), LIPC (gene 3990)
As to the kind of experiment: LTEA_HepaRG_LIPC: Life Technologies and Expression Analysis (LTEA) Assay for Lipase C (LIPC) using HepaRG (AID 2283514). Summed up: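 In this multiplexed gene-expression screen, human HepaRG cultures received test chemicals for 48 h across eight concentrations with 100 uM highest, in duplicate. Values reflect LIPC mRNA induction or suppression versus DMSO vehicle, from normalized qRT-PCR.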

Read-out in experiment [13]: Lipoprotein lipase (LPL), LPL (gene 4023)
As to the kind of experiment: LTEA_HepaRG_LPL: Life Technologies and Expression Analysis (LTEA) Assay for Lipoprotein lipase (LPL) using HepaRG (AID 2283515). Summed up:
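Concentration-response testing used half-log steps from 100 uM in 0.5% DMSO on human HepaRG cells, 48 h, duplicate wells. Phenobarbital 1 mM served as induction control; LPL mRNA was normalized to ACTB, GAPDH, POLR2A.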

Read-out in experiment [14]: MicroRNA 122 (MIR122), gene 406906
As to the kind of experiment: LTEA_HepaRG_MIR122: Life Technologies and Expression Analysis (LTEA) Assay for MicroRNA 122 (MIR122) using HepaRG (AID 2283516). Also: the transcript read is the microRNA miR-122. Summed up:
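Expression measured by microfluidic qRT-PCR with three housekeeping genes for normalisation, after 48 h treatment of HepaRG cultures. Eight concentrations (top 100 uM, half-log steps, 0.5% DMSO vehicle) in duplicate; gain or loss fitted relative to vehicle.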

Read-out in experiment [15]: matrix metalloproteinase-10 (MMP10), MMP10 (gene 4319)
As to the kind of experiment: LTEA_HepaRG_MMP10: Life Technologies and Expression Analysis (LTEA) Assay for matrix metalloproteinase-10 (MMP10) using HepaRG (AID 2283517). Summed up: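 In differentiated HepaRG cultures kept in 0.5% DMSO, test chemicals act for 48 h over an eight-point range with a top dose of 100 uM. Expression is then quantified by TaqMan RT-PCR against ACTB, GAPDH and POLR2A.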

Read-out in experiment [16]: MYC, MYC (gene 4609)
As to the kind of experiment: LTEA_HepaRG_MYC: Life Technologies and Expression Analysis (LTEA) Assay for MYC using HepaRG (AID 2283518). Summed up:
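Cells are thawed, plated and cultured 48 h, then treated for 48 h with test chemicals (eight half-log concentrations from 100 uM, 0.5% DMSO vehicle). RNA is isolated and MYC expression quantified by qRT-PCR against three housekeeping genes.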

Read-out in experiment [17]: matrix metalloproteinase-3 (MMP3), MMP3 (gene 4314)
The experiment is described as follows: LTEA_HepaRG_MMP3: Life Technologies and Expression Analysis (LTEA) Assay for matrix metalloproteinase-3 (MMP3) using HepaRG (AID 2283519). Summed up: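 Human liver HepaRG cultures received chemicals (top concentration 100 uM, 0.5% DMSO) for 48 h in duplicate. MMP3 mRNA induction or loss was then assessed via TaqMan qRT-PCR with housekeeping-gene normalisation.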

Read-out in experiment [18]: Paternally Expressed 10 (PEG10), PEG10 (gene 23089)
As to the kind of experiment: LTEA_HepaRG_PEG10: Life Technologies and Expression Analysis (LTEA) Assay for Paternally Expressed 10 (PEG10) using HepaRG (AID 2283520).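 As to AC50: differentiated HepaRG human liver cells in serum-free induction medium with 0.5% DMSO; PEG10 transcript by qRT-PCR normalised to ACTB GAPDH and POLR2A.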 Summed up: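 PEG10 transcript measured by Fluidigm qRT-PCR, normalized to three housekeeping genes, in HepaRG cells treated 48 h (highest 100 uM, half-log steps, 0.5% DMSO vehicle). Cells plated 48 h before switching to serum-free induction medium.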

Read-out in experiment [19]: Protein phosphatase 2A (PPP2R4), PTPA (gene 5524)
The experiment is described as follows: LTEA_HepaRG_PPP2R4: Life Technologies and Expression Analysis (LTEA) Assay for Protein phosphatase 2A (PPP2R4) using HepaRG (AID 2283522). Summed up: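 Expression was quantified by Fluidigm qRT-PCR normalised to three housekeeping genes after 48 h treatment. Human HepaRG cells received an 8-point series from 100 µM downward by half-logs, in duplicate with 0.5% DMSO vehicle and 1 mM phenobarbital as induction control.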

Read-out in experiment [20]: Phosphatase and tensin (PTEN), PTEN (gene 5728)
As to the kind of experiment: LTEA_HepaRG_PTEN: Life Technologies and Expression Analysis (LTEA) Assay for Phosphatase and tensin (PTEN) using HepaRG (AID 2283523). Summed up: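 Expression of PTEN is quantified in the human liver line HepaRG following two days of dosing (top concentration 100 uM, half-log dilutions, 0.5% DMSO). Values derive from bidirectional curve fitting relative to DMSO controls.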

Sequence of Hypoxia-inducible factor 1-alpha (Homo sapiens) (Q16665 whole entry, looked up): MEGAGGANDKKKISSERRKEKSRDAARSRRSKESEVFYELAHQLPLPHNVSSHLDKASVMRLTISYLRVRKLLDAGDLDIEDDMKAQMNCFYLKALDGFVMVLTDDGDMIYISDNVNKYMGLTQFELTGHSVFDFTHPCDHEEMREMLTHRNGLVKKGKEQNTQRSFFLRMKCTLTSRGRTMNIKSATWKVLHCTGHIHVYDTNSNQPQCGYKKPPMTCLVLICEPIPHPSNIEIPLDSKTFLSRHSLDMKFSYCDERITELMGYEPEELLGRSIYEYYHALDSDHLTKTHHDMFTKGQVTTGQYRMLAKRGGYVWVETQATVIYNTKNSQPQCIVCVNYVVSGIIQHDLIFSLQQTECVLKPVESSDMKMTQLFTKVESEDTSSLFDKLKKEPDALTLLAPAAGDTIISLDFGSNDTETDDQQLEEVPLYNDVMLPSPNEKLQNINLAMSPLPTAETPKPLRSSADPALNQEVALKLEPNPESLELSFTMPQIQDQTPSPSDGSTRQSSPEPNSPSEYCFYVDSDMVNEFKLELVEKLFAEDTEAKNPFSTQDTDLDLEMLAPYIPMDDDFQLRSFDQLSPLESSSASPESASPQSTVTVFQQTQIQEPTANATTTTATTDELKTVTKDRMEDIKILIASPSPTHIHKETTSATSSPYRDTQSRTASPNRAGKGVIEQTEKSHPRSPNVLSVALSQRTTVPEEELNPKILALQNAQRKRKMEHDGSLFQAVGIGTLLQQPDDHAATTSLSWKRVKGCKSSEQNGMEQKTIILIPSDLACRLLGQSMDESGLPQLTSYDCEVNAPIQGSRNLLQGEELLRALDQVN

Regarding `CCOP(=S)(OCC)Oc1nc(Cl)c(Cl)cc1Cl`, the result in experiment [1], in experiment [2], in experiment [3], in [4], in experiment [5] and in experiment [6] was inactive. The compound was called inactive in experiment [7], in [8], in [9], in experiment [10], in [11] and in experiment [12]. Further, the compound was called inactive in [13], in experiment [14], in [15], in experiment [16], in [17] and in [18]. Moreover, the call in experiment [19] and in experiment [20] was inactive.

Turning to `ClC1(Cl)C2(Cl)C3(Cl)C4(Cl)C(Cl)(Cl)C5(Cl)C3(Cl)C1(Cl)C5(Cl)C24Cl` (stereo unspecified), the compound was classed as inactive in experiment [1], in [2], in experiment [3], in experiment [4], in [5] and in experiment [6]. Also, the call in experiment [7], in experiment [8], in experiment [9], in experiment [10], in experiment [11] and in experiment [12] was inactive. Moreover, the compound was called inactive in experiment [13], in experiment [14], in experiment [15], in experiment [16], in experiment [17] and in experiment [18]. The compound was called inactive in experiment [19] and in experiment [20].

What is called AC50 is the concentration at which the activity in the assay is half-maximal. As for `O=C(O)C(Cl)(Cl)Cl`, the compound was classed as inactive in experiment [1], in experiment [2], in [3], in experiment [4], in [5] and in [6]. For the same compound, the result in experiment [7], in experiment [8], in experiment [9], in [10], in experiment [11] and in experiment [12] was inactive. Also, the result in experiment [13], in [14], in [15], in experiment [16], in experiment [17] and in [18] was inactive. Besides, the outcome in experiment [19] and in experiment [20] was inactive. Moreover, the half-maximal activity concentration (AC50) in [13] is 9.92 µM (active).

Consider `O=C(Nc1ccc2[nH]ccc2c1)c1cc2cc(F)ccc2n1Cc1cccc(F)c1`, for which the AC50 in [1] was 90.7 µM (active); in experiment [2], 84.5 µM (active); in experiment [3], 30.2 µM (active); in experiment [5], 33.1 µM (active); in experiment [6], 27.2 µM (active); in [7] it was 50 µM (active). Also, the AC50 in [8] is 89.5 µM (active); in experiment [10] it was 50 µM (active); in [11], 50 µM (active); in experiment [12], 59.7 µM (active); in [13] it was 19.9 µM (active); in [14] it was 24.9 µM (active). Moreover, the half-maximal activity concentration (AC50) in experiment [15] was 29 µM (active); in [16], 15.7 µM (active); in experiment [18], 50 µM (active). Moreover, the compound was called inactive in experiment [4], in experiment [9], in [17], in experiment [19] and in [20].
